Source: PubChem BioAssay AID1906 (The Scripps Research Institute Molecular Screening Center, 2009)
Among all 300,000 compounds or so, about 1,500 (0.5%) were called active.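 Rule for the calls: active = inhibition above the mean of all tested compounds plus 3 SD, set per screening campaign (cut at about 17% in these data); inactive = the rest.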 Many of the other results were omitted from the sample, so actives are more common in it than they were.

system: cathepsin L1 (Fasciola hepatica); assay: CTSL1 protease inhibition, fluke enzyme – biochemical, QFRET, fluorogenic peptide substrate, counter-screen for PFM18AAP inhibitor project, primary screen (AID 1906);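 note: 0% = plate median of test compound wells and 100% = 1 µM Z-Phe-Ala-diazomethylketone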; details: recombinant F. hepatica cathepsin L1, Z-Leu-Arg-MCA fluorescence; at 5.96 µM; stronger effect = higher value

Compound	inhibition
COC(=O)Nc1ccc(S(=O)(=O)Nc2cc(OC)nc(OC)n2)cc1	2.38% (inactive)
C#CCOCCOCCOCCNc1nc(N2CCN(C(=O)[C@H](CCCCN)n3cc([C@@H](N)C(C)CC)nn3)CC2)nc(N2CCN(C(=O)[C@H](Cc3ccc(O)cc3)n3cc([C@@H](N)C(C)CC)nn3)CC2)n1 (some centres undefined)	5.02% (inactive)
CCCCC(=O)Nc1nnc(S(=O)(=O)N(C)Cc2ccco2)s1	-1.17% (inactive)
Cc1ccc(NC(=S)Nc2ncccc2C)c(C)c1	-0.91% (inactive)
CS(=O)(=O)n1nc(-c2ccccc2)nc1NCc1ccco1	0.56% (inactive)
COc1cccc(N(C(=O)C2COc3ccccc3O2)C(C(=O)NC2CCCCC2)c2ccc(O)cc2)c1 (centres undefined)	4.68% (inactive)
O=C(Cc1ccccc1)n1nc(-c2ccccc2)nc1NCc1ccco1	51.2% (active)
COc1ccc(/C=N/NC(=O)C(C)N(c2ccc(OC)cc2)S(C)(=O)=O)cc1 (centres undefined)	-4.5% (inactive)
CS(=O)(=O)c1ccc(Cl)c(NC(=O)COC(=O)c2ncc(Cl)c(Cl)c2Cl)c1	-5.36% (inactive)
COC(=O)C1(CCSC)NC(c2ccc(OC)cc2OC)C2C(=O)N(c3cccc(C(C)=O)c3)C(=O)C21 (centres undefined)	-14.2% (inactive)
COc1ccccc1CNC(=O)[C@@H]1CCCN1C(=O)[C@@H]1Cc2ccccc2CN1C(=O)OC(C)(C)C	7.62% (inactive)
COC(C/C=C/C(=O)[C@@H](C)OCc1ccccc1)OC	-1.49% (inactive)
O=C(CSc1nc2ccccc2o1)N/N=C/c1ccccc1C(=O)O	-1.26% (inactive)
CC(Sc1nc2cc(Cl)ccc2s1)C(=O)Nc1ccc2c(c1)OCO2 (centres undefined)	-3.27% (inactive)
C=CCn1c(=S)[nH]c2scc(-c3ccco3)c2c1=O	-1.34% (inactive)
Cc1onc(-c2ccccc2)c1C(=O)NNC(=S)NC(=O)c1ccc(F)cc1	6.16% (inactive)
CCC1Oc2ccccc2N(CC(=O)NCCCN2CCN(CC)CC2)C1=O (centres undefined)	1.49% (inactive)
C=CCSc1nsc(NC(=O)Nc2cccc(C(C)=O)c2)n1	3.26% (inactive)
Cc1sc(NC(=S)NC(=O)c2cccs2)nc1-c1ccc(CC(C)C)cc1	-0.85% (inactive)
CC1(C)NC(=O)N(CCCCSc2ccc(Cl)cc2)C1=O	3.34% (inactive)
CC(=O)Nc1ccc(CN2CCN(Cc3ccc(F)c(F)c3)C(CCO)C2)cc1 (centres undefined)	-1.18% (inactive)
O=c1c([N+](=O)[O-])cccn1Cc1ccc(F)cc1Cl	-4.32% (inactive)
Cc1ccc(-n2c(C)cc(/C=N\NC(=O)CC(=O)NC(C)C)c2C)cc1	-0.88% (inactive)

Compound	inhibition
Cc1cc2cc3c(N)[nH]nc3nc2cc1C	0.69% (inactive)
CCOC(=O)c1c(-c2ccc(C)cc2)csc1/N=C(\C)C1=C(O)c2ccccc2C1=O	1.32% (inactive)
CC(C)N(C(=O)c1ccc(-c2ccccc2F)cc1)C(C)C	-3.72% (inactive)
COC(=O)Cn1cnc2scc(-c3ccc(C)c(C)c3)c2c1=O	24.9% (active)
Cc1ccc(C2C(C#N)C(C#N)N3CCCN23)cc1 (centres undefined)	1.37% (inactive)
CCc1ccccc1NC(=O)CSc1nnc([C@@H](NC(=O)OC(C)(C)C)C(C)C)o1	25.9% (active)
COc1ccc(OC)c(NC(=O)c2cccc(S(=O)(=O)N3CCN(C(C)=O)CC3)c2)c1	-1.16% (inactive)
Cc1ccc(Nc2c(F)c(F)c(F)c(F)c2C(=O)O)c(C)c1	-4.87% (inactive)
CCC(C)NC(=O)c1cc(Cl)ccc1OC (centres undefined)	0.5% (inactive)
COc1ccc(CCNC(=O)C(=O)NCC2CCCN2S(=O)(=O)c2cccs2)cc1OC (centres undefined)	-2.2% (inactive)
O=C(CSCc1cccs1)N1CCCC1	-3.58% (inactive)
CCN(C(=O)CN1CCN(Cc2ccccc2)CC1)c1c(N)n(Cc2ccccc2)c(=O)[nH]c1=O	-1.57% (inactive)
C=CCSc1nnc2c(n1)-c1cccc3cccc-2c13	4.82% (inactive)
CCC(C)N1CC(=O)N2Cc3[nH]c4ccccc4c3C[C@H]2C1=O (some centres undefined)	5.23% (inactive)
CCOC(=O)c1ccc(-c2ccc(C(=O)Nc3cccnc3)o2)cc1	19% (active)
CCN(CC)CCNS(=O)(=O)c1ccc(/C=C/C(=O)O)cc1	8.82% (inactive)
CCCCC(O)(CCCC)C(=O)NN(C(=O)CCl)c1ccccc1	18.1% (active)
CC1(C)CC(=O)C/C(=N\NC(=O)c2cccs2)C1	-1.64% (inactive)
COC(=O)c1ccccc1Oc1c(F)c(F)nc(N2CCOCC2)c1F	0.49% (inactive)
CCOc1cc(NS(=O)(=O)c2ccc(OC)cc2)c(OCC)cc1NC(C)=O	-2.89% (inactive)
Cc1ccc(S(=O)(=O)CC(=O)Nc2nnc(C)s2)cc1	-3.43% (inactive)
O=C(O)CSCC(=O)Nc1cccc(C(F)(F)F)c1	16.9% (active)
COc1ccccc1C(=O)COC(=O)CSCC(=O)Nc1cc(C)on1	-19.3% (inactive)

Compound	inhibition
O=C(NCc1ccccc1Cl)C1CCCN1S(=O)(=O)c1ccc(F)cc1 (centres undefined)	-1.27% (inactive)
COc1ccc(NC(=O)NCCN2CCN(c3ccc(C)cc3)CC2)c(Cl)c1	2.74% (inactive)
CNC(=O)c1c(NC(NC(=O)c2ccco2)C(=O)c2ccc(Cl)cc2)sc2c1CCCC2 (centres undefined)	1.81% (inactive)
Cc1cc(C)nc(N(C#N)CC(=O)Nc2ccccc2)n1	1.63% (inactive)
O=C(c1ccc(-c2ccccc2)cc1)C1CCCN(C(=O)c2cncs2)C1 (centres undefined)	0.67% (inactive)
O=C(O)CC(c1ccccc1F)N1Cc2ccccc2C1=O (centres undefined)	0.38% (inactive)
COn1c(=O)c(=O)n(OC)c2ccccc21	2.56% (inactive)
CCSc1nsc(NC(=O)Nc2ccccc2OC)n1	-2.36% (inactive)
Cn1cc(S(=O)(=O)Nc2ccc(Cl)cc2Cl)c(=O)n(C)c1=O	-0.98% (inactive)
O=C(O)c1cccnc1NC1CCCC1	1.66% (inactive)
CCOc1ccc(CN2CCN(Cc3ccc(C)o3)CC2CCO)cc1 (centres undefined)	-3.26% (inactive)
CCCC(O)(CCC)C(=O)NN(C(=O)CCl)c1cccc(C)c1	27.6% (active)
CCn1cc(C(=O)N2CCN(Cc3ccc4c(c3)OCO4)CC2)c2cc(OC)c(OC)cc2c1=O	7.48% (inactive)
Cc1cccc(NC(=O)c2cc(S(=O)(=O)N3CCC4(CC3)OCCO4)ccc2F)c1	-2.65% (inactive)
CC(=O)NN1C(=O)c2ccccc2NC1c1ccccc1 (centres undefined)	0.11% (inactive)
CC(=O)N(C1=C(Cl)C(=O)c2ccccc2C1=O)c1ccc(C(=O)O)cc1	41.1% (active)
O=C1c2ccccc2-c2ncnc3c(N4CCOCC4)cc(N4CCOCC4)c1c23	3.65% (inactive)
COc1ccc(C(C(=O)NC2CCCCC2)N(C(=O)CCl)c2ccccc2Cl)cc1 (centres undefined)	25.3% (active)
Cc1ccccc1OCc1nnc(SCC(=O)N2c3ccccc3Sc3ccc(Cl)cc32)o1	1.54% (inactive)
Cc1cc(C(F)F)nn1CC(=O)NC1CCCCCC1	-2.79% (inactive)
C=CCNC(=O)CSc1nc2scc(-c3ccco3)c2c(=O)n1CC=C	35.5% (active)
Cc1cc(C)n(-c2nc(O)cc(=O)[nH]2)n1	-2.61% (inactive)
CCCCn1c(N)c(N(CC(C)C)C(=O)CSc2ccc([N+](=O)[O-])cc2)c(=O)[nH]c1=O	0.91% (inactive)

Compound	inhibition
CCOC(=O)c1cc2cc3ccccc3cc2oc1=O	0.07% (inactive)
CCCNC(=O)C(=O)Nc1cc2c3c(c1)CCC(=O)N3CCC2	57.1% (active)
Cc1ccc2oc(=O)c3cnn(CC(=O)N(Cc4ccco4)C4CCCCC4)c3c2c1	42.9% (active)
C/C(=N\NC(N)=S)c1ccncc1	3.21% (inactive)
COc1ccccc1CCNC(=O)C(=O)NCCC1CCCCN1S(=O)(=O)c1cccs1 (centres undefined)	17.3% (active)
O=c1c2ccccc2cnn1Cc1n[nH]c(=S)n1-c1ccccc1F	-4.23% (inactive)
Cc1cc(C)c(C#N)c(SCC(=O)Nc2ccccc2)n1	39.5% (active)
Cc1c(C=O)c2ccccc2n1CCOc1ccccc1	1.89% (inactive)
Cc1ccc2sc(N(CCN(C)C)C(=O)/C=C/c3cccs3)nc2c1C	0.9% (inactive)
O=C(Nc1cccc2cccnc12)c1cccc(Cl)c1	5.74% (inactive)
O=C(Cn1nc([N+](=O)[O-])nc1Br)NC1CCCCC1	56.3% (active)
C/C(=N\NC(=O)c1cccnc1)c1ccc(-c2ccccc2)cc1	2.6% (inactive)
NC(=O)COc1ccccc1C(=O)NC12CC3CC(CC(C3)C1)C2	-1.07% (inactive)
Cc1cccc(-n2c(C)cc(/C=N\NC(=O)c3cccs3)c2C)c1	-1.99% (inactive)
CC(C(=O)NCCc1ccc(S(N)(=O)=O)cc1)N1C(=O)CC(C)(C)Sc2ccccc21 (centres undefined)	3.12% (inactive)
Cc1ccc(NC(=S)N(CCCN2CCC(C)CC2)Cc2ccco2)cc1	-0.39% (inactive)
CC(=O)N1CCc2c(sc(NC(=O)CCS(=O)(=O)c3ccc(C)cc3)c2C(N)=O)C1	-1.1% (inactive)
OCCNc1nc(Nc2ccc(Cl)c(Cl)c2)nc2ccccc12	2.53% (inactive)
CCc1noc(C)c1C(=O)NNC(=O)c1ccc(F)cc1	18.8% (active)
CCCOC(=O)Cc1c(O)c2ccccc2[nH]c1=O	46.3% (active)
